About 79,000 compounds went through this panel and 15% of them were active in at least one assay; those are over-represented in the sample as a whole. Values without a mark were called inactive. Calls of active or inactive are those of the source. Cut-off read from the data, not from the text of the source: active = growth inhibition above about 70%; inactive = the rest. Where a SMILES comes first, the peptide text is derived from it. [ ]: non-standard residue; d: D form. ξ: configuration not given here. ξD = NC(CC(=O)O)C(=O)O
Assay: NCI Yeast Anticancer Drug Screen. Data for the rad50 strain (AID 155);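 note: 0% = growth of vehicle-only cultures of the same strain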
Conditions: S. cerevisiae rad50 strain growth inhibition; at 5.0 µM (retest, dose inferred, filed as 0.5); stronger effect = higher value
Method in brief: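 DNA repair mutant yeast, compound exposure, growth read-out; inhibition is taken relative to vehicle.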
For `COC(=O)c1nc(=S)[nH]c(C(=O)OC)c1C(=O)c1ccc(Cl)c(Cl)c1`, the growth inhibition was -8%. Work on `NC(=Nc1nc(-c2ccccn2)cc2ccccc12)c1ccccn1` yielded a growth inhibition of 54%. In the case of `Cc1nc(Sc2nc3ccc([N+](=O)[O-])cc3s2)sc1C`, the growth inhibition is reported as -8%. `NC(=S)Nc1ccc2c(c1)Cc1ccccc1-2` gave a growth inhibition of 2%. Work on `CN(C)CCN(C)CC(C)(C)C(=O)/C=C/c1ccc(Cl)c(Cl)c1` yielded a growth inhibition of 13%. With `CCCCCCCCCCCCCCCc1ccc(C(=O)C[n+]2ccccc2)cc1` the growth inhibition was 29%. For `O=C(CCl)N(c1ccccc1)c1ccccc1`, the growth inhibition was 5%. For `CCOC(=O)C1=C(C(=O)c2ccccc2)C(c2cccc([N+](=O)[O-])c2)C(C(=O)c2ccccc2)=C(C(=O)OCC)N1`, the growth inhibition was -3%. Work on `CCN1CCCC(Nc2cc(C)nc(/N=C(/N)Nc3ccc(Cl)c(Cl)c3)n2)C1` (centres undefined) yielded a growth inhibition of 48%. In the case of `CCc1cnc2ccccc2c1/C=C/c1ccc(N(C)C)cc1`, the growth inhibition is reported as -13%. In the case of `O=[N+]([O-])c1ccc2c(c1)Cc1ccccc1-2`, the growth inhibition is reported as 15%. Work on `Fc1ccc(NCCS)cc1` yielded a growth inhibition of -18%. With `CCCCC(C=O)(C=C=C(C)C)CC` (centres undefined) the growth inhibition was -4%. For `CN(C)c1ccc(/C=C/c2cc[n+](C)c(/C=C/c3ccc(N(C)C)cc3)c2)cc1`, the growth inhibition was 98% (active). `COc1cc([C@@H]2c3cc4c(cc3[C@H](OC3OC5COC(c6ccccc6)OC5C(O)C3O)[C@H]3COC(=O)[C@H]23)OCO4)cc(OC)c1OC` (some centres undefined) showed a growth inhibition of -4%. For `OC(c1cc(-c2ccc(Cl)cc2)nc2c(Cl)cccc12)C1CCCCN1` (centres undefined), the growth inhibition was 73% (active). `CSc1nc(C)c(C(=O)CCN2CCN(c3ccccn3)CC2)s1` showed a growth inhibition of -3%. `Cc1cc(C(=O)c2ccc(Cl)cc2)ccc1O` showed a growth inhibition of 0%. Compound `O=C(c1ccccc1)C(Br)C(Br)c1ccccc1` (centres undefined) has a growth inhibition of 31%. `CCCCCCN(CCCCCC)CCCNc1nccc2ccccc12` gave a growth inhibition of 4%. Work on `CCCCCCCCCCCC[S+](C)CC(=O)[O-]` (centres undefined) yielded a growth inhibition of 20%. Compound `COC(=O)C(=[N+]=[N-])C(=O)c1ccc([N+](=O)[O-])o1` has a growth inhibition of 32%. In the case of `Cc1c(O)ccc(SC#N)c1C`, the growth inhibition is reported as -7%. In the case of `Oc1c(Cl)cc(Cl)cc1C(c1cc(Cl)cc(Cl)c1O)C(Cl)(Cl)Cl`, the growth inhibition is reported as -2%. For `CCCCCCCCCCCCNCCCc1ccccc1`, the growth inhibition was 99% (active). Compound `Nc1ccc(C(=O)/C=C/c2ccccc2)cc1` has a growth inhibition of 6%. Compound `NCC(=O)NC(CC(=O)O)C(=O)O` (centres undefined) (H-Gly-[ξD]-OH) has a growth inhibition of -1%. For `CN(C)c1ccc(C(=C2C=CC(=[N+](C)C)C=C2)c2ccc(N(C)C)cc2)cc1`, the growth inhibition was 99% (active). `O=C1c2ccccc2Cc2cccc(Cl)c21` showed a growth inhibition of 15%. `O=C/C=C/c1ccc([N+](=O)[O-])cc1` gave a growth inhibition of 24%. `O=C1c2ccccc2C(=O)c2c(O)c(Cl)cc(O)c21` gave a growth inhibition of 3%. Work on `CN1CSC(=S)N(Cc2ccccc2)C1` yielded a growth inhibition of 20%. `CC(O)C(O)C(O)C(O)C(O)C(=O)NNc1ccccc1` (centres undefined) gave a growth inhibition of 9%. With `Cn1c(COC(=O)NC2CCCCC2)c(COC(=O)NC2CCCCC2)c2ccc3cc(Cl)c(Cl)cc3c21` the growth inhibition was 8%. Work on `NC(=S)N/N=C\c1nccc2c(N)cccc12` yielded a growth inhibition of 6%. With `Oc1cc(Cl)ccc1Cc1ccc(Cl)cc1O` the growth inhibition was 97% (active). Compound `CCCCCCCCCCCC(=O)OC(C)C(=O)NCCCC` (centres undefined) has a growth inhibition of 0%. With `CCC(=O)c1cc([N+](=O)[O-])c(Br)s1` the growth inhibition was 99% (active). `OC(Cc1cc(CC(O)(C(F)(F)F)C(F)(F)F)nc(CC(O)(C(F)(F)F)C(F)(F)F)c1)(C(F)(F)F)C(F)(F)F` showed a growth inhibition of 8%.

Source: PubChem BioAssay (NCI)
